By % Inhibition is commonly meant the change of the read-out against control, counted positive when it falls.

Screen size: about 13,000 compounds; about 3,200 (25%) showed an effect of 50% or more. The list shows a part of the results.

Experimental findings from publication PMC4552634, “A New Set of Chemical Starting Points with Plasmodium falciparum Transmission-Blocking Potential for Antimalarial Drug Discovery” (PLoS ONE, 2015) are described below.

The test system of this assay is P. falciparum stage V gametocytes. Also noted: BacTiter-Glo ATP luminescence viability of purified stage V gametocytes in 384-well plates, per cent inhibition versus DMSO. The settings on record: 48 h, 5 µM; inhibitor.
`COc1ccc(CCN(C)CCOc2ccc(NC(=O)COc3ccc4sc5ccccc5c(=O)c4c3)cc2)cc1OC` [TCMDC-132111]: the “% Inhibition” value is reported as 31.27%.
Then `CCc1cc(Br)c(CNCCCNc2cc(=O)c3ccccc3[nH]2)s1` [TCMDC-140745], with -24.29%; and `O=c1cc(NCCCNCc2cc(C(F)(F)F)ccc2F)[nH]c2ccccc12` [TCMDC-139423], with -83.26%; and `Cc1ccc(C(=O)Nc2cc(C(F)(F)F)cc(C(F)(F)F)c2)cc1[N+](=O)[O-]` [TCMDC-125645], with -10.1%.
The result for `Nc1ncc(-c2ccc(Cl)c(Cl)c2)c(N)n1` [TCMDC-138994] reads 6.577%; that for `COc1ccc(CNC2Cc3ccccc3C2)cc1-c1ccc(S(=O)(=O)NCc2cccnc2)s1` [TCMDC-132260], 33.12%.
The result for `CCCC(=O)Nc1ccc(OCCCN(Cc2ccccc2F)c2ccc(C#N)c(C(F)(F)F)c2)cc1` [TCMDC-135449] reads 24.41%; that for `CN(C(=O)/C=C/c1cc(C(F)(F)F)ccc1F)C1CCN(CCCCCNC(=O)/C=C/c2ccc(Cl)c(Cl)c2)CC1` [TCMDC-139991], -46.39%.
For the compound `c1cc(CN2CCCCC2)cc(-c2cccc(-c3nc4ccccc4[nH]3)c2)c1` [TCMDC-133914], the “% Inhibition” value is reported as -55.81%.
The result for `O=C(NCc1ccc(F)cc1)c1cnc(N2CCN(c3ccncc3)CC2)c(Cl)c1` [TCMDC-134627] reads -0.3882%; that for `Nc1cc(-c2cc3c(OCc4ccccc4)cccc3[nH]2)ccn1` [TCMDC-134290], -55.8%.
The result for `O=C1CSc2ccc(CNC3CCN(CCc4c(Cl)cnc5ccc(Cl)cc45)CC3)nc2N1` [TCMDC-141959] reads 32.4%.
Consider `O=C(NC1CCC(CCN2Cc3ccc(Br)cc3C2)CC1)c1cccc(-c2cccnc2)c1` (stereo not drawn) [TCMDC-139603], for which the “% Inhibition” value is 36.86%.
In the case of `c1ccc(Nc2nc(-c3ccccn3)cs2)nc1` [TCMDC-124275], the “% Inhibition” value worked out at 108.4%.
On to `COc1cc2c(cc1OC)C(C)(C)CN1Cc3c(c(CO)c(OC)c(OC)c3OC)CC21` (stereo not drawn) [TCMDC-137250], for which the “% Inhibition” value was found to be -48.53%.
As for `Cc1ccc2nc(C)cc(NN=Cc3ccc(Cl)cc3)c2c1` [TCMDC-123976], the “% Inhibition” value is recorded as -8.095%.
The result for `Cc1[nH]c(C)c(-c2ccc(-c3ccc(C#N)cc3)nc2)c(=O)c1Br` [TCMDC-136169] reads 28.48%; that for `Nc1nc(N)c2c(ccc3c2cnn3S(=O)(=O)N2CCCC2)n1` [TCMDC-137852], -71.91%.
For the compound `CC(C)CNCc1cccc(-c2ccc(CN(C(=O)Nc3ccccc3)C3CCN(Cc4ccccc4)CC3)cc2)c1` [TCMDC-140597], the “% Inhibition” value amounted to 96.79%.
The result for `O=C(Nc1ccc(-c2nc3ccccc3[nH]2)cc1)C1CCCN(CC2CC2)C1` (stereo not drawn) [TCMDC-124656] reads -0.844%; that for `COc1ccc(C2CCC(NCCCCNC(=O)c3ccc(NC(=O)c4ccc(Cl)cc4)cc3)CC2)cc1` (stereo not drawn) [TCMDC-138582], 60.8%.
On to `COc1ccc(C#Cc2ccc(-c3c(C)[nH]c(C)c(Cl)c3=O)cc2)cc1` [TCMDC-135655], for which the “% Inhibition” value is given as 67.24%.
Then `Cc1cccc2[nH]c(-c3ccc(-c4cccc(NC(=O)Nc5cccc(C#N)c5)c4)cc3)nc12` [TCMDC-133198], with 83.69%.
Regarding `Cc1cccc2nc(-c3ccc(-c4cccc(NC(=O)CCc5c[nH]cn5)c4)s3)[nH]c12` [TCMDC-132161], the “% Inhibition” value is on record as 5.175%.
Regarding `Cc1[nH]c(C)c(-c2ccc(-c3ccc(OC(F)(F)F)cc3)nc2)c(=O)c1Br` [TCMDC-136016], the “% Inhibition” value was 67.89%.
Then `CS(=O)(=O)c1cccc(-c2cnc3[nH]cc(-c4ccc(C(=O)O)cc4)c3c2)c1` [TCMDC-136271], with 0.4612%.
In the case of `CN(Cc1cccc(O)c1)C1CCCN(c2cc(NC(=O)c3ccc(F)cc3)ccn2)C1` (stereo not drawn) [TCMDC-134960], the “% Inhibition” value was determined as -31.52%.
The result for `c1ccc(CN2CCC(NCc3ccccc3-c3cccc(CNC4CCCC4)c3)CC2)cc1` [TCMDC-140472] reads 106.9%; that for `COc1ccc(NC(=O)Nc2cc(C)nc3cccnc23)cc1Cn1ccnc1` [TCMDC-140647], -24.24%.
The result for `CCNCc1cccc(-c2ccc3ccnc(N)c3c2)c1` [TCMDC-136869] reads 65.98%; that for `CCNc1cc(C(=O)N[C@@H](Cc2ccccc2)[C@H](O)CNC23CCC(CC2)C3)cc(N2CCCCS2(=O)=O)c1` [TCMDC-135371], 58.44%; that for `CC(Cc1ccc(CSC(C)C)cc1)NCC(O)c1cccc(Cl)c1` (stereo not drawn) [TCMDC-131525], 23.17%.
On to `O=c1c2ccc(Sc3ccccn3)cc2n(-c2ccccc2)c2cc(Sc3ccccn3)ccc12` [TCMDC-137528], for which the “% Inhibition” value is 7.065%.
Consider `Cc1cccc2[nH]c(-c3cccc(-c4ccc(NC(=O)NC(C)C)cc4)c3)nc12` [TCMDC-133251], for which the “% Inhibition” value was -14.46%.
With `O=C(/C=C/c1ccc(Cl)c(Cl)c1)NCCCCCN1CCCC(c2c[nH]c3ccccc23)C1` (stereo not drawn) [TCMDC-139481], the “% Inhibition” value is reported as 8.151%.
The result for `O=C(Nc1ccc(C(=O)N2CCN(CCN3CCN(c4cccc(C(F)(F)F)c4)CC3)CC2)cc1)c1ccc(C(F)(F)F)cc1` [TCMDC-138148] reads -21.85%; that for `COc1ccc2ccccc2c1C=NNc1ccnc2cc(Cl)ccc12` [TCMDC-123949], -70.44%.
Turning to `COc1cc(NCCCNCc2cn(Cc3cc(Br)cc(Br)c3)c3ccccc23)nc2ccccc12` [TCMDC-140677], the “% Inhibition” value was 108.1%.
In the case of `CC1CN=C(c2cccc(NC(=O)Nc3cccc(C4=NCC(C)N4)c3)c2)N1` (stereo not drawn) [TCMDC-137194], the “% Inhibition” value is given as 7.217%.
The result for `CS(=O)(=O)c1ccc2nc(NC(=O)c3csnn3)sc2c1` [TCMDC-125074] reads 49.99%; that for `Cc1cc(N(C)CCCN(C)C)nc(Nc2ccc(Cl)cc2)n1` [TCMDC-136887], 28.42%.
Then `O=C(CSc1nc(-c2ccccc2Cl)ns1)Nc1cccc(F)c1` [TCMDC-124549], with 39.34%.
Turning to `Fc1cccc(COc2ccc(Nc3ncnc4sc(C#CCNC5CCCC5)cc34)cc2Cl)c1` [TCMDC-138786], the “% Inhibition” value is recorded as -17.57%.
For `COc1ccc(NCCCNc2ccnc3ccccc23)cc1` [TCMDC-139253], the “% Inhibition” value was -97.14%.
The result for `O=C(Nc1ccc(Oc2cccnc2)cc1)C1CCN(Cc2cc(Cl)ccc2O)CC1` [TCMDC-124640] reads -32.1%; that for `CCN(CC)c1ccccc1CNC(=O)c1cc(Cl)c(N)cc1OC` [TCMDC-131416], 17.92%.
Then `O=C(/C=C/c1ccc(Cl)c(Cl)c1)NCCCCCN1CCC(NC(=O)NC2CCCC2)CC1` [TCMDC-135699], with -68.94%.
The result for `N#Cc1cccc(NC(=O)Nc2ccc(CC(=O)N3CCc4cc(Cl)c(N5CCN(C/C=C/c6ccccc6)CC5)cc43)cc2)c1` [TCMDC-139476] reads 12.28%.
